Test results as given in PubChem BioAssay (EPA / NIEHS).
Values joined by “and” are separate entries in the source; they are usually repeats but may differ in a detail not shown here. Equal values may be shown once. Results filed as inconclusive are left out. Active and inactive are the calls of the source. How the source made its calls, unless noted: active means hit-call score of the fitted dose curve at least 0.9, where 1 is the maximum; inconclusive means response in the unintended direction; inactive means score below 0.9.

How the values were obtained:
[1] = target: Cellular tumor antigen p53 (Homo sapiens) (UniProt P04637); assay: TOX21_p53_BLA_p2_ratio: Tox21 HCT-116 p53 Agonism Beta-lactamase Assay, Ratio, Phase 2 (AID 2283592)
In short: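 HCT116 p53-bla; 4000 cells/well; 5 h pre-incubation; cpd in DMSO, 217-fold dilution; 16 h 37C/5% CO2; CCF4-AM 2 h RT; Ex 405, Em 460/530 ratio; DMSO = baseline; positive fitting direction.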

[2] = TOX21_p53_BLA_p3_viability: Viability Assessment in the Tox21 HCT-116 p53 Agonism Beta-lactamase Assay, Phase 3 (AID 2283593);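 further: cells exposed to compound for 16 h before reading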
In short: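 HCT116 cells, 4000/well, dosed 5 h after plating by pin transfer (217-fold dilution from DMSO stock) and incubated 16 h at 37C, 5% CO2. Viability read as ATP luminescence with CellTiter-Glo after 30 min at room temperature.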

[3] = target: Cellular tumor antigen p53 (Homo sapiens) (UniProt P04637); assay: TOX21_p53_BLA_p3_ratio: Tox21 HCT-116 p53 Agonism Beta-lactamase Assay, Ratio, Phase 3 (AID 2283596)
In short: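 HCT116 p53-bla cells (4000/well) given compound in DMSO (217-fold dilution) after 5 h, incubated 16 h at 37C. CCF4-AM substrate 2 h at room temperature; 460/530 nm emission ratio, gain fitted against DMSO.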

[4] = TOX21_p53_BLA_p4_viability: Viability Assessment in the Tox21 HCT-116 p53 Agonism Beta-lactamase Assay, Phase 4 (AID 2283597);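 further: hits lower the luminescence signal meaning cytotoxicity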
In short: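 Cells plated, 5 h pre-incubation; DMSO compounds pinned (217-fold dilution); 16 h, 37C/5% CO2; CCF4-AM 2 h RT; CellTiter-Glo 30 min RT; luminescence read.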

[5] = target: Cellular tumor antigen p53 (Homo sapiens) (UniProt P04637); assay: TOX21_p53_BLA_p5_ratio: Tox21 HCT-116 p53 Agonism Beta-lactamase Assay, Ratio, Phase 5 (AID 2283599)
In short: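 HCT-116 p53-bla cells (4000/well) plated 5 h, dosed with compound (217-fold DMSO dilution) for 16 h at 37 C; CCF4-AM substrate 2 h at room temperature. Activity is the 460/530 nm emission ratio (405 nm excitation), fitted in gain-of-signal direction versus DMSO.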

[6] = TOX21_p53_BLA_p5_viability: Viability Assessment in the Tox21 HCT-116 p53 Agonism Beta-lactamase Assay, Phase 5 (AID 2283600)
In short: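 4000 cells/well; 5 h pre-incubation; DMSO compounds pin-transferred, 217-fold dilution; 16 h, 37C/5% CO2; CCF4-AM 2 h RT; CellTiter-Glo 30 min RT; luminescence.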

[7] = target: Cellular tumor antigen p53 (Homo sapiens) (UniProt P04637); assay: TOX21_p53_BLA_p4_ratio: Tox21 HCT-116 p53 Agonism Beta-lactamase Assay, Ratio, Phase 4 (AID 2283601)
In short: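 HCT-116 p53 beta-lactamase reporter cells (4000/well) preincubated 5 h, then compound (217-fold dilution of DMSO stock) for 16 h at 37C. CCF4-AM substrate added 2 h at room temperature; 460/530 nm emission ratio fitted upward versus DMSO.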

[8] = test system: Thyroperoxidase (TPO), gene 54314; assay: CCTE_Simmons_AUR_rTPO: CCTE's Amplex UltraRed Assay for Thyroperoxidase (TPO) Inhibition, Simmons Lab (AID 2283662);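 further: potency for loss of signal meaning inhibition of peroxidase activity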
In short: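 Cell-free peroxidase activity assay using rat thyroid gland microsomes with excess H2O2 (300 uM) and 25 uM Amplex UltraRed. Compounds tested from 5 nM to 87.5 uM; fluorescence measured after 30 min at 37C, analysed relative to DMSO baseline.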

[9] = CCTE_Simmons_CellTiterGLO_HEK293T: Viability Assessment in CCTE's Assays for Thyroperoxidase (TPO) Inhibition, Simmons Lab (AID 2283665);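 on AC50: cells exposed to compound for 24 h before readout; actives reduce ATP signal below DMSO vehicle meaning cytotoxicity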
In short: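 HEK293T, 10 000 cells/well, DMEM + 1% FBS; 8-pt titration 5 nM–87.5 uM [final], 0.5% DMSO; 24 hr, 37C, 5% CO2; CellTiter-Glo luminescence; n=3 biological replicates.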

[10] = CCTE_Padilla_ZF_144hpf_TERATOSCORE: (Legacy) CCTE's 144 Hour Post-fertilization zebrafish Assay Teratoscore, Padilla Lab (AID 2283679; active means hit-call score of the fitted dose curve at least 0.9, where 1 is the maximum; inactive means score below 0.9;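 further: zebrafish embryos with chorions exposed by immersion from 6-8 hpf to 5 dpf with daily renewal; teratogenicity score from eye scoring of death hatching and malformations at 144 hpf; higher score means more developmental defects relative to DMSO baseline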)
In short: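 Larvae scored by eye at 144 hpf for death, hatching and malformations after a day in clean Hanks'. Before that, daily-renewed exposure at 80 uM (0.4% DMSO, 26C) from roughly 6-8 hpf through 5 dpf, 4 embryos per chemical.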

Measured: AC50

Sequence of Cellular tumor antigen p53 (Homo sapiens) (P04637 whole entry, looked up): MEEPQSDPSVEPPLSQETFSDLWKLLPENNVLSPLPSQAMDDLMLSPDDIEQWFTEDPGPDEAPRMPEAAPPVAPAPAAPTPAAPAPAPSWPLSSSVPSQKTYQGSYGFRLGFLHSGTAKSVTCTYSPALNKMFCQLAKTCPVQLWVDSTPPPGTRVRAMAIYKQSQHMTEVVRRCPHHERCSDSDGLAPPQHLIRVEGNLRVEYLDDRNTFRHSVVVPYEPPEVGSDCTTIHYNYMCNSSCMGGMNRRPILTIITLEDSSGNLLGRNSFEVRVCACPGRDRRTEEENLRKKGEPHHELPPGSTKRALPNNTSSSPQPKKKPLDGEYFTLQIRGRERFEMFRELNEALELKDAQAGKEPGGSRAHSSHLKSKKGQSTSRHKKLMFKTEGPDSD

Cn1c([N+](=O)[O-])cnc1COC(N)=O
not listed: [8] | [9] | [10]
inactive: all other assays above

O=C1c2cccc(O)c2C(=O)c2c(O)cc(CO)cc21
inactive: [2] | [3] | [4] | [6] | [7]
active: [1] 31.7 µM | [5] 33.3 µM

CNC(=S)N(C)C
inactive: [1] | [2] | [3] | [4] | [5] | [7]

Nc1nc2ccccc2[nH]1
not listed: [8] | [9] | [10]
inactive: all other assays above

Nc1ccc(-c2ccc(F)cc2)cc1
inactive: [1] | [2] | [3] | [4] | [5] | [7]

Cc1cc(O)c(Cl)c(C)c1Cl
active: [1] 73.9 µM | [2] 57.8 µM | [3] 85 µM | [4] 61.7 µM | [5] 77.1 µM | [6] 70.1 µM | [7] 74.9 µM

NCCCN1CCN(CCCN)CC1
inactive: [1] | [2] | [3] | [4] | [5] | [7]

O=c1cc[nH]c(=S)[nH]1
not listed: [8] | [9] | [10]
inactive: all other assays above

CN(C)c1ccc(C(=N)c2ccc(N(C)C)cc2)cc1
active: [1] 896 nM and 2.2 µM | [3] 13.2 µM and 6.84 µM | [5] 2.63 µM and 2.56 µM | [7] 936 nM and 1.49 µM | [8] 31.6 µM
inactive: [2] | [4] | [6] | [9]

CC(C)c1ccc2c(c1)CC[C@H]1[C@](C)(CN)CCC[C@]21C
active: [1] 47.1 µM | [2] 32.3 µM | [3] 72.5 µM | [4] 49.6 µM | [5] 78.5 µM | [6] 63.5 µM | [7] 85.8 µM

N=c1ccn2c(n1)O[C@H]1[C@H](O)[C@@H](CO)O[C@H]12
active: [1] 1 µM and 2.41 µM | [3] 2.17 µM and 3.17 µM | [5] 2.67 µM and 729 nM | [7] 1.27 µM and 1.19 µM
inactive: [2] | [4] | [6]

OC1OCCOC1O (stereo unspecified)
inactive: [1] | [2] | [3] | [4] | [5] | [7]

CCCCC(CC)CCC(CC(C)C)OS(=O)(=O)O (stereo unspecified)
not listed: [8] | [9] | [10]
inactive: all other assays above

C1CN(SSN2CCOCC2)CCO1
active: [8] 4.25 µM | [9] 88.9 µM
not listed: [10]
inactive: all other assays above

C[Si](C)(CCCN)O[Si](C)(C)CCCN
inactive: [1] | [2] | [3] | [4] | [5] | [7]

CC(=O)Nc1nnc(S(N)(=O)=O)s1
not listed: [8] | [9] | [10]
inactive: all other assays above

Nc1ccc(Cl)cc1Cl
inactive: [1] | [2] | [3] | [4] | [5] | [7]

SCCc1cnccn1
active: [1] 45.1 µM | [3] 21.6 µM | [5] 35.7 µM | [7] 60.3 µM
inactive: [2] | [4]

CCCNC(=O)NS(=O)(=O)c1ccc(Cl)cc1
not listed: [8] | [9] | [10]
inactive: all other assays above

[Cl][In]([Cl])[Cl]
not listed: [8] | [9] | [10]
inactive: all other assays above

CCCCCCC(O)CO (stereo unspecified)
not listed: [8] | [9] | [10]
inactive: all other assays above

COCc1c(C(C)C)nc(C(C)C)c(/C=C/[C@@H](O)C[C@@H](O)CC(=O)O)c1-c1ccc(F)cc1
active: [10] 78.1 nM and 159 nM
not listed: [8] | [9]
inactive: all other assays above

CCC(C)C=O (stereo unspecified)
not listed: [8] | [9] | [10]
inactive: all other assays above

CC(=O)OC(C)C
not listed: [8] | [9] | [10]
inactive: all other assays above

CC1OC1C1CCC2(C)OC2C1 (stereo unspecified)
inactive: [1] | [2] | [3] | [4] | [5] | [7]

CCCCCCCCCCCSCC(=O)O
inactive: [2] | [3]
active: [1] 83.3 µM | [4] 84 µM | [5] 83.5 µM | [6] 74 µM | [7] 86.7 µM

C[C@]12C=CC(=O)C=C1CC[C@@H]1[C@@H]2[C@@H](O)C[C@@]2(C)[C@H]1CC[C@]2(O)C(=O)CO
not listed: [8] | [9] | [10]
inactive: all other assays above
